Read-out in assay [1]: Interleukin-8 (IL8), CXCL8 (gene 3576)
As to the kind of experiment: BSK_3C_IL8: BioMAP Diversity Plus: 3C Assay for Interleukin-8 (IL8) Biomarker Activity (AID 2283020). The settings on record: primary human endothelial cells (HUVEC); actives raise or lower the signal. Summed up:
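ELISA read-out of IL-8 from human umbilical vein endothelium, measured 24 h after chemical dosing. Activity is expressed relative to DMSO negative control, with both increases and decreases fitted.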

Read-out in assay [2]: Monokine induced gamma interferon (MIG), CXCL9 (gene 4283)
As to the kind of experiment: BSK_3C_MIG: BioMAP Diversity Plus: 3C Assay for Monokine induced gamma interferon (MIG) Biomarker Activity (AID 2283021). The conditions noted are these: primary human endothelial cells (HUVEC); actives raise or lower the signal. Summed up:
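Read-out is ELISA detection of MIG on human umbilical vein endothelial cells, taken 24 h after dosing. Gain or loss of signal was scored relative to DMSO controls using bidirectional curve fitting.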

Assay [3] is described as follows: BSK_3C_SRB: Viability Assessment in the BioMAP Diversity Plus: 3C Assay (AID 2283023).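 Also: fitted both ways against DMSO so a hit may be signal rise or drop.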 The settings on record: primary human endothelial cells (HUVEC). Summed up: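 Absorbance at 560 nm of sulforhodamine B-stained (0.1%) total protein served as a cytotoxicity readout in human umbilical vein endothelial cells, 24 h after chemical treatment. Signal was fitted bidirectionally relative to DMSO.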

Read-out in assay [4]: Matrix Metallopeptidase 1 (MMP1), MMP1 (gene 4312)
As to the kind of experiment: BSK_BE3C_MMP1: BioMAP Diversity Plus: BE3C Assay for Matrix Metallopeptidase 1 (MMP1) Biomarker Activity (AID 2283024). The conditions noted are these: primary human bronchial epithelial cells; actives raise or lower the signal. The essentials: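 Human bronchial epithelial cells (BE3C system) exposed to compound for 24 h; MMP1 then quantified by ELISA. Activity was fitted in both directions relative to DMSO.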

Assay [5] in a line: BSK_3C_Vis: BioMAP Diversity Plus: 3C Assay for Morphology Visualization (AID 2283025).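 Also: fitted both ways so gain or loss versus DMSO counts.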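 As to AC50: light microscopy image of cell morphology used as background control.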 The conditions noted are these: primary human endothelial cells (HUVEC). The essentials:
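Chemicals were added to primary human umbilical vein endothelium, cells were incubated 24 h, and morphology was then visualized by light microscopy. Gain or loss of signal was fitted bidirectionally relative to DMSO.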

Read-out in assay [6]: Pselectin, SELP (gene 6403)
Nature of the assay: BSK_4H_Pselectin: BioMAP Diversity Plus: 4H Assay for Pselectin Biomarker Activity (AID 2283026). The conditions noted are these: primary human endothelial cells (HUVEC); actives raise or lower the signal. The essentials: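 ELISA read-out of P-selectin on human umbilical vein endothelium after 24 h of dosing. Values derive from bidirectional fitting relative to DMSO. Parallel SRB protein staining flagged overt cytotoxicity.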

Assay [7] is described as follows: BSK_4H_SRB: Viability Assessment in the BioMAP Diversity Plus: 4H Assay (AID 2283027).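 Also: cells exposed to compound for 24 h before staining.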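 As to AC50: curves fitted both ways versus DMSO so AC50 may be loss or gain.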 The settings on record: primary human endothelial cells (HUVEC). Summed up:
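Absorbance at 560 nm of SRB-stained total protein served as the viability read-out in confluent primary human umbilical vein endothelium 24 h after chemical treatment. Curves were fitted bidirectionally against DMSO as negative control.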

The nature of assay [8]: BSK_BE3C_SRB: Viability Assessment in the BioMAP Diversity Plus: BE3C Assay (AID 2283028). The conditions noted are these: primary human bronchial epithelial cells. Summed up: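 Cells (human bronchial epithelial, primary) are treated with chemicals, and after 24 h the parallel cultures are fixed in 10% TCA. These are then stained with 0.1% SRB and read at 560 nm. Gain or loss of signal is fitted relative to DMSO.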

Read-out in assay [9]: Thrombomodulin, THBD (gene 7056)
As to the kind of experiment: BSK_3C_Thrombomodulin: BioMAP Diversity Plus: 3C Assay for Thrombomodulin Biomarker Activity (AID 2283029). The conditions noted are these: primary human endothelial cells (HUVEC); actives raise or lower the signal. Summed up:
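Read-out is ELISA of thrombomodulin on human umbilical vein endothelium 24 h after chemical dosing. Gain or loss of signal is scored relative to DMSO. Overt cytotoxicity is checked in parallel cultures by sulforhodamine B staining.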

Read-out in assay [10]: Urokinase-type plasminogen activator receptor (uPAR), PLAUR (gene 5329)
As to the kind of experiment: BSK_4H_uPAR: BioMAP Diversity Plus: 4H Assay for Urokinase-type plasminogen activator receptor (uPAR) Biomarker Activity (AID 2283030). The settings on record: primary human endothelial cells (HUVEC); actives raise or lower the signal. The essentials:
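Cell-surface uPAR ELISA signal, measured 24 h after dosing human umbilical vein endothelial cells, was analyzed with bidirectional fitting relative to DMSO. Parallel SRB staining of total protein tracked overt cytotoxicity.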

Read-out in assay [11]: Vascular endothelial growth factor receptor 2 (Homo sapiens) (UniProt P35968)
As to the kind of experiment: BSK_4H_VEGFRII: BioMAP Diversity Plus: 4H Assay for Vascular endothelial growth factor receptor 2 (VEGFR2) Biomarker Activity (AID 2283031). The conditions noted are these: primary human endothelial cells (HUVEC); actives raise or lower the signal. Summed up: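 ELISA read-out of VEGFRII in primary human umbilical vein endothelium, taken 24 h after chemical treatment. Responses are expressed relative to DMSO, with bidirectional fitting.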

Read-out in assay [12]: Human Leukocyte Antigen - DR isotype (HLADR), HLA-DRA (gene 3122)
Nature of the assay: BSK_BE3C_HLADR: BioMAP Diversity Plus: BE3C Assay for Human Leukocyte Antigen - DR isotype (HLADR) Biomarker Activity (AID 2283032). The settings on record: primary human bronchial epithelial cells; actives raise or lower the signal. The essentials: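 ELISA read-out of HLA-DR on human lung bronchial epithelial primary cells, measured 24 h post-dosing. Both increases and decreases were scored relative to DMSO vehicle.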

Read-out in assay [13]: Vascular cell adhesion molecule 1 (VCAM1), VCAM1 (gene 7412)
Nature of the assay: BSK_4H_VCAM1: BioMAP Diversity Plus: 4H Assay for Vascular cell adhesion molecule 1 (VCAM1) Biomarker Activity (AID 2283033).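 Also: cell-surface VCAM-1 protein measured by ELISA.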 The conditions noted are these: primary human endothelial cells (HUVEC); actives raise or lower the signal. Summed up:
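ELISA read-out of VCAM-1 on human umbilical vein endothelium 24 hours after chemical dosing; gain or loss of signal was fitted relative to DMSO, with sulforhodamine B staining of parallel cultures flagging overt cytotoxicity.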

Read-out in assay [14]: Interferon-gamma inducible Protein 10 (IP10), CXCL10 (gene 3627)
As to the kind of experiment: BSK_BE3C_IP10: BioMAP Diversity Plus: BE3C Assay for Interferon-gamma inducible Protein 10 (IP10) Biomarker Activity (AID 2283034). The settings on record: primary human bronchial epithelial cells; actives raise or lower the signal. The essentials:
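Chemical is dosed onto human lung bronchial epithelial primary cells, cultures are incubated 24 h, and IP-10 is then quantified by ELISA. Gain or loss of signal is fitted in both directions relative to DMSO.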

Read-out in assay [15]: Monokine induced gamma interferon (MIG), CXCL9 (gene 4283)
As to the kind of experiment: BSK_BE3C_MIG: BioMAP Diversity Plus: BE3C Assay for Monokine induced gamma interferon (MIG) Biomarker Activity (AID 2283035).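 Also: MIG protein measured by ELISA in BE3C cultures after 24 h of dosing.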 The conditions noted are these: primary human bronchial epithelial cells; actives raise or lower the signal. Summed up: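 MIG level was determined by ELISA after 24 h chemical treatment of primary human bronchial epithelial cells. Values were fitted bidirectionally with DMSO as the negative control and activity baseline.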

Read-out in assay [16]: Transforming growth factor beta 1 (TGFb1), TGFB1 (gene 7040)
As to the kind of experiment: BSK_BE3C_TGFb1: BioMAP Diversity Plus: BE3C Assay for Transforming growth factor beta 1 (TGFb1) Biomarker Activity (AID 2283036;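 also: TGF-b1 protein level measured by ELISA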). The conditions noted are these: primary human bronchial epithelial cells; actives raise or lower the signal. Summed up: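 Primary human lung bronchial epithelial cells; compound exposure 24 h; TGF-b1 by ELISA; bidirectional fit, DMSO baseline. Parallel SRB total-protein staining for cytotoxicity.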

Read-out in assay [17]: Plasminogen activator inhibitor-1 (PAI1), SERPINE1 (gene 5054)
As to the kind of experiment: BSK_BE3C_PAI1: BioMAP Diversity Plus: BE3C Assay for Plasminogen activator inhibitor-1 (PAI1) Biomarker Activity (AID 2283037). The settings on record: primary human bronchial epithelial cells; actives raise or lower the signal. The essentials:
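Primary human lung bronchial epithelial cells; chemical dosing; 24 h; PAI-1 measured by ELISA; bidirectional fit referenced to DMSO as negative control.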

Read-out in assay [18]: urokinase plasminogen activator (uPA), PLAU (gene 5328)
As to the kind of experiment: BSK_BE3C_uPA: BioMAP Diversity Plus: BE3C Assay for urokinase plasminogen activator (uPA) Biomarker Activity (AID 2283038).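 Also: uPA protein level quantified by ELISA in cell cultures; uPA read one day after compound addition.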 The conditions noted are these: primary human bronchial epithelial cells; actives raise or lower the signal. Summed up: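 Bronchial epithelial cells (human, primary); chemical 24 h; uPA by ELISA; bidirectional fit vs DMSO. SRB (0.1%, after 10% TCA fixation, 560 nm) in parallel cultures for cytotoxicity.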

Read-out in assay [19]: Urokinase-type plasminogen activator receptor (uPAR), PLAUR (gene 5329)
Nature of the assay: BSK_BE3C_uPAR: BioMAP Diversity Plus: BE3C Assay for Urokinase-type plasminogen activator receptor (uPAR) Biomarker Activity (AID 2283039).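 Also: cells exposed to compound for one day before measurement.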 The conditions noted are these: primary human bronchial epithelial cells; actives raise or lower the signal. The essentials:
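Human bronchial epithelial primary cells; chemical exposure 24 h; uPAR by ELISA; bidirectional fit vs DMSO control.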

By AC50 is commonly meant the midpoint of the concentration-response curve, whichever way the signal moves.

Active and inactive are the calls of the source. The calls were made as follows: active = hit-call score of the fitted dose curve at least 0.9, where 1 is the maximum; inactive = score below 0.9.

For `Cc1ccn2nc(S(=O)(=O)Nc3c(F)cccc3F)nc2n1`, the outcome in assay [1], in [2], in [3], in assay [4], in assay [5] and in assay [6] was inactive. Further, the result in [8], in assay [9], in assay [10], in assay [11], in [12] and in assay [13] was inactive. Besides, the outcome in assay [14], in assay [15], in assay [16], in assay [17], in [18] and in assay [19] was inactive. In addition, the AC50 in assay [7] is 229 nM (active).

On to `CNC(=O)ON=C(C)SC`, for which the outcome in [1], in assay [2], in assay [3], in [4], in assay [5] and in [6] was inactive. Moreover, the outcome in assay [7], in [8], in assay [9], in assay [10], in [11] and in assay [12] was inactive. Also, the outcome in assay [13], in [14], in [15], in [16], in assay [18] and in [19] was inactive.

Turning to `CC(Oc1cccc(Cl)c1)C(=O)O` (stereo not drawn), the result in [1], in [2], in assay [3], in assay [4], in assay [5] and in [6] was inactive. Besides, the outcome in assay [7], in assay [8], in assay [9], in assay [10], in [11] and in assay [12] was inactive. The result in assay [13], in assay [14], in assay [15], in assay [16], in assay [17] and in assay [18] was inactive. Besides, the result in assay [19] was inactive.

As for `CCC(=NOC/C=C/Cl)C1=C(O)CC(C2CCOCC2)CC1=O` (stereo not drawn), the result in assay [1], in [2], in assay [3], in [4], in assay [5] and in assay [6] was inactive. Besides, the outcome in [7], in [8], in [9], in assay [10], in [11] and in assay [12] was inactive. Also, the outcome in assay [13], in [14], in assay [15], in [16], in [17] and in [18] was inactive. In addition, the result in assay [19] was inactive.

As to `C#CC(C)(C)NC(=O)c1cc(Cl)cc(Cl)c1`, the result in assay [1], in assay [2], in assay [3], in assay [4], in [6] and in assay [7] was inactive. Further, the outcome in [8], in assay [9], in [10], in [11], in assay [13] and in assay [15] was inactive. The result in [16], in assay [18] and in [19] was inactive. In addition, the half-maximal activity concentration (AC50) in assay [5] is 3.25 µM (active); in assay [12], 4.39 µM (active); in [14] it was 14.9 µM (active).
